Measurements as given in PubChem BioAssay.
The source made the active and inactive calls.

Experiments:
[1] = small molecules captured by biotinylated probe aFSTL3 – biochemical, small-molecule microarray, fluorescence 635/667, stem cell growth factor project, primary screen (AID 1064); conditions: higher = more signal;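 further: measures binding of the biotinylated anti-FSTL3 antibody to printed compounds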
[2] = binders from COS7 lysate, DM2A8 probe, primary screen, torsin A project, cell lysate, small-molecule microarray, fluorescence 635/667 (AID 1065); conditions: higher = more signal, COS7 lysate expressing mutant human TOR1A
[3] = small molecules captured by biotinylated probe aFGF2 – biochemical, small-molecule microarray, fluorescence 635/667, stem cell growth factor project, primary screen (AID 1067); conditions: higher = more signal;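 further: measures binding of biotinylated aFGF2 protein to printed compounds on slides; z-score merges feature fluorescence and signal-to-noise across triplicate slides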
[4] = small molecules captured by biotinylated probe aFGF10 – biochemical, small-molecule microarray, fluorescence 635/667, stem cell growth factor project, primary screen (AID 1071); conditions: higher = more signal;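 further: score merges 667 nm spot intensity and signal to noise from triplicate slides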
[5] = biological target: Neurogenic locus notch homolog protein 2 (Homo sapiens) (UniProt Q04721); assay: small molecules binding Notch2 protein – biochemical, small-molecule microarray, 635 nm fluorescence, stem cell growth factors, primary screen (AID 1073); conditions: higher = more signal
[6] = biological target: Pro-neuregulin-1, membrane-bound isoform (Homo sapiens) (UniProt Q02297); assay: small molecules binding neuregulin-1 protein – biochemical, small-molecule microarray, fluorescence 635/667, psychiatric disease protein project, primary screen (AID 1075); conditions: NRG1 binding, 635 nm fluorescence, higher = more signal;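 further: score combines 667 nm spot fluorescence with signal to noise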
[7] = system: Neuregulin-1 EGF-like domain; assay: small molecules binding NRG1 EGF domain – biochemical, small-molecule microarray, 635 nm fluorescence, primary screen (AID 1081); conditions: higher = more signal;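 further: binding of the protein to compounds printed on small-molecule microarray slides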
[8] = FRG1 expression reporter modulators in myotubes – cell-based, C2C12 myotubes, firefly/Renilla luciferase, luminescence, FRG1 inhibition for FSHD, primary screen (AID 1084); conditions: FRG1 promoter luciferase, higher = more signal, called active from +8 up or from −8 down
[9] = small molecules captured by biotinylated probe aFST – biochemical, small-molecule microarray, fluorescence 635/667, stem cell growth factor project, primary screen (AID 1086); conditions: higher = more signal;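 further: score merges 667 nm fluorescence with signal-to-noise of each printed compound spot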
[10] = binders of probe aHhip on microarray, primary screen, stem cell growth factor project, biochemical, small-molecule microarray, fluorescence 635/667 (AID 1087); conditions: higher = more signal;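 further: score merges spot fluorescence at 667nm with spot signal to noise ratio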
[11] = system: PRMT1 (protein arginine N-methyltransferase 1); assay: small molecules binding arginine methyltransferase PRMT1 – biochemical, small-molecule microarray, 635 nm fluorescence, primary screen (AID 1088); conditions: higher = more signal;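 further: binding of Prmt1 protein to compounds spotted on small-molecule microarray slides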
[12] = growth effects on S. cerevisiae YJM789 – YJM789 clinical isolate, OD600, 24 h, basal, primary screen (AID 1089); conditions: higher = more signal, called active from +8 up or from −8 down;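 further: growth of clinical yeast isolate S. cerevisiae YJM 789 seeded 1000 cells per well; test concentration not given here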
[13] = S. pombe growth modifiers, basal conditions – strain 972, OD600, 24 h, no modulator, primary screen (AID 1090);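 further: basal condition with compound alone and no growth modifier present; test concentration not given here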; conditions: S. pombe 972 growth, higher = more signal, called active from +8 up or from −8 down
[14] = budding yeast growth modifiers under rapamycin – strain BY4716, OD600, 96 h, primary screen (AID 1091); further: test concentration not given here; conditions: S. cerevisiae BY4716 + rapamycin, higher = more signal, called active from +8 up or from −8 down
[15] = biological target: Torsin-1A-interacting protein 2 (Homo sapiens) (UniProt Q8NFQ8); assay: small molecules binding lysate-expressed LULL1 – cell lysate, human LULL1 lysate, 635/667 nm fluorescence, primary screen (AID 1092); conditions: small-molecule microarray, hLULL1 lysate binding, 635 nm fluorescence; higher = more signal;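 further: probe is lysate of COS7 cells overexpressing human LULL1; score merges per-feature 667 nm fluorescence with signal-to-noise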
[16] = optical density change of DRC41 E. coli – strain DRC41, OD650, 24 h, E. coli filamentation project, primary screen (AID 1093);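 further: MC1000 strain lacking acrAB efflux and sulA so SOS filamentation is blocked; test concentration not given here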; conditions: E. coli DRC41 growth, higher = more signal, called active from +8 up or from −8 down
[17] = probe aLefty2 binding to arrayed compounds – biochemical, biotinylated probe, 635/667 nm fluorescence, primary screen (AID 1094); conditions: small-molecule microarray, higher = more signal;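 further: score merges spot fluorescence near 667 nm with spot signal-to-noise ratio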
[18] = system: Noggin (protein binding on small-molecule microarray); assay: small molecules binding Noggin protein – biochemical, 635/667 nm fluorescence, primary screen (AID 1095); conditions: 635 nm fluorescence, higher = more signal;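 further: score merges 667 nm feature fluorescence with signal to noise over triplicate slides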
[19] = biological target: Neurogenic locus notch homolog protein 3 (Homo sapiens) (UniProt Q9UM47); assay: small molecules binding NOTCH3 protein – biochemical, 635/667 nm fluorescence, primary screen (AID 1096); conditions: small-molecule microarray, 635 nm fluorescence, higher = more signal
[20] = probe aEGFR binding to arrayed compounds – biochemical, biotinylated probe, 635/667 nm fluorescence, primary screen (AID 1097); conditions: small-molecule microarray, higher = more signal;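 further: probe is a biotinylated anti-EGFR antibody binding compounds printed on slides; score combines fluorescence near 667 nm and signal to noise of each spot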

Sequence of Neurogenic locus notch homolog protein 2 (Homo sapiens) (Q04721 whole entry, looked up, canonical isoform): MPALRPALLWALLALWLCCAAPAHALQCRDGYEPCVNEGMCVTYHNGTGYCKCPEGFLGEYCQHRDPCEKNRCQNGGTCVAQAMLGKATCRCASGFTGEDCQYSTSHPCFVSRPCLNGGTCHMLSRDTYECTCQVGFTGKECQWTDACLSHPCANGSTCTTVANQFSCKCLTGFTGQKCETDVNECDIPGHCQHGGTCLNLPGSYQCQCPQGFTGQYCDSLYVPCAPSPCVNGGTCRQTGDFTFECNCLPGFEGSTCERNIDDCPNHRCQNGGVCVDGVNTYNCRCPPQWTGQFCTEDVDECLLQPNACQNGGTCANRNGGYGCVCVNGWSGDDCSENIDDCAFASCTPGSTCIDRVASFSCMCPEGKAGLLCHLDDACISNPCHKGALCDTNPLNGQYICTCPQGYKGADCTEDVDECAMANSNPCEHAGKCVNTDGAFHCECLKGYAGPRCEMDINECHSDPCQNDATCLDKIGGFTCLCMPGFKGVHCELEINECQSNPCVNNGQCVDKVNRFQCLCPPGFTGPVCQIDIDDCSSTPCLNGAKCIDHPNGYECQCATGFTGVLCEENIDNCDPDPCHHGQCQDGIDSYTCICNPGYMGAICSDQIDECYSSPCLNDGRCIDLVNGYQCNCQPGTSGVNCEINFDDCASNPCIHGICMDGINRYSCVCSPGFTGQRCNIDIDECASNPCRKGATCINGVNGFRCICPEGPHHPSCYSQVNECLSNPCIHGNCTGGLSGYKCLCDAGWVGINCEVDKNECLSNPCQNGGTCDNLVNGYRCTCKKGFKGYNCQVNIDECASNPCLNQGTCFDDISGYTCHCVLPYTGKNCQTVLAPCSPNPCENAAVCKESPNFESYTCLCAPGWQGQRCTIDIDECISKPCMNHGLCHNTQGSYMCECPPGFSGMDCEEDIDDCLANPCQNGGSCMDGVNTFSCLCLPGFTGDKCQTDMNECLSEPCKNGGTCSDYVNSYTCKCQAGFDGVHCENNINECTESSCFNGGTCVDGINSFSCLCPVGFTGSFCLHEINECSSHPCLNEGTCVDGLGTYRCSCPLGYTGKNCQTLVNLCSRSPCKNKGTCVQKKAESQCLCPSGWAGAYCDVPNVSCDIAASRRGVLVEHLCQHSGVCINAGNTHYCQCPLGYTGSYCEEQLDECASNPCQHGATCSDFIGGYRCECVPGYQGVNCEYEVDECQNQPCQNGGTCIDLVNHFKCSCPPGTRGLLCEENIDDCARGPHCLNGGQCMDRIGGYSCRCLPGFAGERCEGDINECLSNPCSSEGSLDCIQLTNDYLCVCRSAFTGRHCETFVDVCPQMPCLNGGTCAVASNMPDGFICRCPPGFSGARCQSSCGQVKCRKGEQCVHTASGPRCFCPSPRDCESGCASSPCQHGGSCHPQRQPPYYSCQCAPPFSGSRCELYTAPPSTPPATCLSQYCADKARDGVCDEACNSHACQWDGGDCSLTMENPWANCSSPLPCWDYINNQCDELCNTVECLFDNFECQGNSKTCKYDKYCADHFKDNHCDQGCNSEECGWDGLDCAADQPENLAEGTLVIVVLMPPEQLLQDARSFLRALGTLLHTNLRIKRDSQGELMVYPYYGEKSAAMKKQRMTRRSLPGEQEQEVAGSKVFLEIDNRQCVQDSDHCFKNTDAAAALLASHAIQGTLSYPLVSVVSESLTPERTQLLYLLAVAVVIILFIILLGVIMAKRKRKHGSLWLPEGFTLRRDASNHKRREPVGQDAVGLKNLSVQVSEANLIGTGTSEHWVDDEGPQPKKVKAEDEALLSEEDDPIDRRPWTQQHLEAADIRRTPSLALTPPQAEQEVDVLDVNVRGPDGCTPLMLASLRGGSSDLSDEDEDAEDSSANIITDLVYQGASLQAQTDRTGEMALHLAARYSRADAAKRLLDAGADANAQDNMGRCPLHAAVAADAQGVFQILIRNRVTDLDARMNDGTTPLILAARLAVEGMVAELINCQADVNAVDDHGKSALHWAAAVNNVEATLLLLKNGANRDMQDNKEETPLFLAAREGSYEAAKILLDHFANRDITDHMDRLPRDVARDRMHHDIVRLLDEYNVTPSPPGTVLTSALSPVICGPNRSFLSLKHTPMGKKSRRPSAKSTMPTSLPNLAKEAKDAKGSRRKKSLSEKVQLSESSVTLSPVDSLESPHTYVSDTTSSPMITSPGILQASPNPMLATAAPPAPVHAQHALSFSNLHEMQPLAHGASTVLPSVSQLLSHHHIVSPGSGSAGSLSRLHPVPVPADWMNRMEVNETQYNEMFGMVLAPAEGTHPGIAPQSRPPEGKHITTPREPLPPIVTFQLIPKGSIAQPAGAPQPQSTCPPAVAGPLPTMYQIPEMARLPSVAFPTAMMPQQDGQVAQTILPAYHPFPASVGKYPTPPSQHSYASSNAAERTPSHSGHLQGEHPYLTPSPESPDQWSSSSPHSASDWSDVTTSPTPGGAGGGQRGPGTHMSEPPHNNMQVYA
Sequence of Neurogenic locus notch homolog protein 3 (Homo sapiens) (Q9UM47 whole entry, looked up): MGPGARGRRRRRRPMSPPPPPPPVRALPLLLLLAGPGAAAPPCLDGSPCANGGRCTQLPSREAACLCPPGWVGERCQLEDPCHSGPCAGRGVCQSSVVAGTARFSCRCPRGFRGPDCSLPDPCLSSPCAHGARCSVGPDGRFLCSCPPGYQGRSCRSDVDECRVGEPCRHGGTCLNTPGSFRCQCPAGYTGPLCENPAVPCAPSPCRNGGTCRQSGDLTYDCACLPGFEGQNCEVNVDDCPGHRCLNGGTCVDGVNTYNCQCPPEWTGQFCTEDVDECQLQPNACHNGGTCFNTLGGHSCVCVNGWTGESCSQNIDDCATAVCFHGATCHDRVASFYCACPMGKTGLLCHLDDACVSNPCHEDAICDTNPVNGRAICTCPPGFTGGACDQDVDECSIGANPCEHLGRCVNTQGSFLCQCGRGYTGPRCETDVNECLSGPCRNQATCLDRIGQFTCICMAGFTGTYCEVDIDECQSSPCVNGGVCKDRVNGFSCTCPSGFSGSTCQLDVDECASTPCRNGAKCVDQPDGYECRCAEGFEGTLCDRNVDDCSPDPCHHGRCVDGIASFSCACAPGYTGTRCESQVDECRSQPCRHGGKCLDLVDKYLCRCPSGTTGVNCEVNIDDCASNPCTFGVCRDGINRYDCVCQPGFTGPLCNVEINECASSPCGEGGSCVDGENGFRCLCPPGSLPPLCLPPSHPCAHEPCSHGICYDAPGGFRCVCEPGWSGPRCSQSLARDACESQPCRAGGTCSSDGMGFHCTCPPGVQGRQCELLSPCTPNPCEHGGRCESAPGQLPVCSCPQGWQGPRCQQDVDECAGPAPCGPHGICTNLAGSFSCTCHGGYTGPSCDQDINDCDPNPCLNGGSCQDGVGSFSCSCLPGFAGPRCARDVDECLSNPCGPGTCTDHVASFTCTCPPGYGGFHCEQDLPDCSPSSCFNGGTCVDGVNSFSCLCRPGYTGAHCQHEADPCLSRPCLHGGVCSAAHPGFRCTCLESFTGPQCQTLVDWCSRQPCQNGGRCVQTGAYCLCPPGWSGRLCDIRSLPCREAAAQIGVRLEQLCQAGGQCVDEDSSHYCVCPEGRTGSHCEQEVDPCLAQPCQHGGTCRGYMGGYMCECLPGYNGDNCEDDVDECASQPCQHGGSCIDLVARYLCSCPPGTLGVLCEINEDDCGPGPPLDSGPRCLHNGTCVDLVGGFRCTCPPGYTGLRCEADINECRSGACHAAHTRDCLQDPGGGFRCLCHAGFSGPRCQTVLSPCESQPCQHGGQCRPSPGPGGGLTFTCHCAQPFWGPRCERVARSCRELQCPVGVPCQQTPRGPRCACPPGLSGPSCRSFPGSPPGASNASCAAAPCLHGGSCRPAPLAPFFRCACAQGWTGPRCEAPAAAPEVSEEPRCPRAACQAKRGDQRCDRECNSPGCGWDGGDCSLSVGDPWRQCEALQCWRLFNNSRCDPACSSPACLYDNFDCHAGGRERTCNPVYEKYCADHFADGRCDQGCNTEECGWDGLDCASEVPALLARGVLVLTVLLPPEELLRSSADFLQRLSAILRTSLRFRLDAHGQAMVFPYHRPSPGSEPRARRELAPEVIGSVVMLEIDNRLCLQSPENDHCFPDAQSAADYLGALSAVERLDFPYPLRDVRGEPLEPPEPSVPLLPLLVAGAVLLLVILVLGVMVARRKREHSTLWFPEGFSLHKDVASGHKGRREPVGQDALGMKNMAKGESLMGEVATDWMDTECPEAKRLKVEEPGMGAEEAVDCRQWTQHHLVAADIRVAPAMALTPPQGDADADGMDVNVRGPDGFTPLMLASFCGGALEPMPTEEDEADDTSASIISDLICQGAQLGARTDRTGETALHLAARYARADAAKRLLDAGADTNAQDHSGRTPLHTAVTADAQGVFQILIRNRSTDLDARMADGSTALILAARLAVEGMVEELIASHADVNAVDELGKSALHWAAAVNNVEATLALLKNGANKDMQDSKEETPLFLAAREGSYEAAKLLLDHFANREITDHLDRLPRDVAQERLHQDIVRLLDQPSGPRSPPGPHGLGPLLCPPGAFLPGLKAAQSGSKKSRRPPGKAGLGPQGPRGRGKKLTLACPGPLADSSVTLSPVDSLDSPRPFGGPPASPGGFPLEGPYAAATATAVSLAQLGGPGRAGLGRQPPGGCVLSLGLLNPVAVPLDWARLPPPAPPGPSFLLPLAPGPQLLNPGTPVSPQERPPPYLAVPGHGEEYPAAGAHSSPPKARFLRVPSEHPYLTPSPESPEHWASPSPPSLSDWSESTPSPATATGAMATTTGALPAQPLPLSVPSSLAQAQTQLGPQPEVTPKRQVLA

SMILES	composite z-score [1]	composite z-score [2]	composite z-score [3]	composite z-score [4]	composite z-score [5]	composite z-score [6]	composite z-score [7]	z-score [8]	composite z-score [9]	composite z-score [10]	composite z-score [11]	z-score [12]	z-score [13]	z-score [14]	composite z-score [15]	z-score [16]	composite z-score [17]	composite z-score [18]	composite z-score [19]	composite z-score [20]
O=C1O[C@@H](c2ccccc2)[C@@H](c2ccccc2)N2[C@@H](c3ccc(O)cc3)[C@]3(C(=O)Nc4ccc(C#CC5=CCCCC5)cc43)[C@@H](C(=O)N3CCN(c4ncccn4)CC3)[C@H]12	-0.397	0.892	-0.0287	0.323	0.846	0.901	1.2	0.795 (inactive)	0.207	0.0116	1.55	0.922 (inactive)	0.487 (inactive)	0.566 (inactive)	3.12	1.62 (inactive)	0.517	1.86	1.15	-0.115
CCOc1cc(C(O)C2C=CC3C(=O)N(C4CCCCC4)C(=O)C3N2Nc2ccc(OC)cc2)ccc1O (stereo not given)	0.26	0.456	0.0465	0.339	1.64	1.72	1.28	1.79 (inactive)	0.775	-0.132	1.17	-0.344 (inactive)	-0.118 (inactive)	-0.129 (inactive)	3.21	-0.0874 (inactive)	0.0252	0.163	1.05	0.0295
COC(=O)[C@@]1(Cc2ccc(OC)cc2)[C@H]2c3cc(C(=O)N4CCCC4)n(CCc4cc5ccccc5[nH]4)c3C[C@H]2CN1C(=O)c1ccccc1	0.649	0.115	0.194	0.614	1.36	1.9	1.1	0.562 (inactive)	1.71	0.363	0.907	0.596 (inactive)	2.61 (inactive)	1.72 (inactive)	3.43	-0.12 (inactive)	0.507	0.364	1.05	0.0464
C[N+](C)(C)CCCC[C@@H]1NC(=O)[C@@H]2C[C@H](C(=O)O)[C@H](c3ccc(O)cc3)N2C1=O	1.26	-0.752	-0.119	-0.695	-1.77	-0.0673	-0.118	0.0902 (inactive)	-0.639	-0.137	-0.701	0.151 (inactive)	0.229 (inactive)	-1.27 (inactive)	-0.972	0.0772 (inactive)	-0.0943	-0.342	-0.694	-0.269
O=C1c2ccccc2[C@](Cc2ccccc2I)(C(=O)NCc2ccccc2)[C@H](c2ccc(CO)cc2)N1C1CCCCC1	-0.126	0.106	-0.0291	0.753	1.13	1.76	1.27	-1.6 (inactive)	0.671	0.189	1.27	-0.0116 (inactive)	-1.32 (inactive)	-0.0677 (inactive)	1.78	-0.403 (inactive)	0.117	1.32	0.918	0.494
C=C(/C=C/CNS(=O)(=O)c1ccc(C)cc1)[C@H](O)[C@H]1CCCN1S(=O)(=O)c1ccccc1[N+](=O)[O-]	-0.402	0.578	-0.0817	0.395	0.324	0.211	0.0706	-4.12 (inactive)	0.279	0.0373	0.13	1.27 (inactive)	0.24 (inactive)	1.72 (inactive)	-0.271	0.913 (inactive)	-0.0948	1.3	0.291	0.0408
COc1ccc(C(O)C2C=CC3C(=O)N(c4ccccc4)C(=O)C3N2Nc2ccc(C#N)cc2)c2ccccc12 (stereo not given)	0.983	0.707	0.0785	0.337	1.6	1.96	1.11	0.757 (inactive)	1.2	0.0515	1.35	-1.89 (inactive)	2.35 (inactive)	0.906 (inactive)	3.38	-0.945 (inactive)	0.397	0.238	1.08	-0.0424
O=c1cccc(-c2ccc(C(F)(F)F)cc2)o1	-0.0035	-0.814	-0.045	-0.173	-0.33	-0.289	-0.44	3.27 (inactive)	-0.126	-0.0994	-1.99	-2.99 (inactive)	-8.39 (active)	0.427 (inactive)	-0.0985	-0.491 (inactive)	-0.16	-0.161	-0.894	-0.22
C[C@@H](OCc1ccccc1)C1NC(=O)[C@@]23C(=O)N[C@@H](Cc4ccccc4)C2[C@H](C)[C@@]2(C)O[C@H]2C3/C=C/C/C=C\CNC(=O)CNC1=O (stereo not given in full)	-0.231	0.667	-0.132	0.25	-1.08	-0.366	-0.002	-0.0275 (inactive)	-0.294	-0.134	-0.615	0.569 (inactive)	-1.32 (inactive)	-0.929 (inactive)	0.621	-0.557 (inactive)	-0.145	-0.526	-0.0955	-0.24
CCCNC(=O)[C@@]1(c2ccc([N+](=O)[O-])cc2)CC(=O)N(C2CCCCC2)[C@@H]1c1ccc(CO)cc1I	0.368	0.983	0.091	0.599	0.96	0.456	1.21	-0.546 (inactive)	0.29	-0.0994	1.48	-1.58 (inactive)	0.503 (inactive)	1.93 (inactive)	2.52	0.422 (inactive)	-0.0649	1.5	0.976	0.0592
